Reference: PubChem BioAssay (Tox21)
Inconclusive results are not listed. The source made the active and inactive calls. Unless noted, the call rests on the fitted dose curve; in most records, active means well fitted curve in the direction sought with a large enough effect in the repeat runs; inconclusive means weak or mixed curves; inactive means no such curve, though single readings can be large; an effect the other way counts as inactive or inconclusive.

Columns and labels:
[1] = qHTS assay to test for compound auto fluorescence at 535 nm (green) in HEK293 cells (AID 720680)
[2] = qHTS assay to test for compound auto fluorescence at 460 nm (blue) in HEK293 cell free culture (AID 720681)
How it was run: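 Blue fluorescence (Ex 405/Em 460 nm, triamterene-equivalent) was read immediately after pin transfer of compound or DMSO into medium (DMEM, 10% FBS) without cells.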

[3] = qHTS assay to test for compound auto fluorescence at 535 nm (green) in HEK293 cell free culture (AID 720682)
How it was run: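 Compounds were pin-transferred into cell-free DMEM with 10% FBS, and green fluorescence was read at excitation 485 nm and emission 535 nm. Intensities were expressed as fluorescein-equivalent values.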

[4] = qHTS assay to test for compound auto fluorescence at 590 nm (red) in HEK293 cell free culture (AID 720683)
How it was run: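 Red-channel autofluorescence of compounds in culture medium (DMEM, 10% FBS), no cells, measured at 540/590 nm. Rose Bengal sodium is the reference fluorophore for equivalence.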

[5] = qHTS assay to test for compound auto fluorescence at 590 nm (red) in HepG2 cell free culture (AID 720684)
How it was run: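 Steps: dispense MEM/10% FBS medium, no cells; pin compound or DMSO vehicle; read red channel, Ex/Em 540/590 nm. Output given as Rose Bengal sodium equivalents.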

[6] = qHTS assay to test for compound auto fluorescence at 460 nm (blue) in HepG2 cell free culture (AID 720685)
How it was run: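 Compound (23 nL) or DMSO pinned into cell-free MEM with 10% FBS; blue fluorescence read at 405/460 nm excitation/emission, expressed as auto-fluorescence equivalency to triamterene.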

[7] = qHTS assay to test for compound auto fluorescence at 535 nm (green) in HepG2 cell free culture (AID 720686)
[8] = target: Glucocorticoid receptor (Homo sapiens) (UniProt P04150); experiment: qHTS assay to identify small molecule agonists of the glucocorticoid receptor (GR) signaling pathway (AID 720691; active means well fitted activation curve with a large enough effect in the signal ratio in the repeat runs, not every such curve was filed as active; the % refers to the signal ratio)
Sequence of Glucocorticoid receptor (Homo sapiens) (P04150 whole entry, looked up): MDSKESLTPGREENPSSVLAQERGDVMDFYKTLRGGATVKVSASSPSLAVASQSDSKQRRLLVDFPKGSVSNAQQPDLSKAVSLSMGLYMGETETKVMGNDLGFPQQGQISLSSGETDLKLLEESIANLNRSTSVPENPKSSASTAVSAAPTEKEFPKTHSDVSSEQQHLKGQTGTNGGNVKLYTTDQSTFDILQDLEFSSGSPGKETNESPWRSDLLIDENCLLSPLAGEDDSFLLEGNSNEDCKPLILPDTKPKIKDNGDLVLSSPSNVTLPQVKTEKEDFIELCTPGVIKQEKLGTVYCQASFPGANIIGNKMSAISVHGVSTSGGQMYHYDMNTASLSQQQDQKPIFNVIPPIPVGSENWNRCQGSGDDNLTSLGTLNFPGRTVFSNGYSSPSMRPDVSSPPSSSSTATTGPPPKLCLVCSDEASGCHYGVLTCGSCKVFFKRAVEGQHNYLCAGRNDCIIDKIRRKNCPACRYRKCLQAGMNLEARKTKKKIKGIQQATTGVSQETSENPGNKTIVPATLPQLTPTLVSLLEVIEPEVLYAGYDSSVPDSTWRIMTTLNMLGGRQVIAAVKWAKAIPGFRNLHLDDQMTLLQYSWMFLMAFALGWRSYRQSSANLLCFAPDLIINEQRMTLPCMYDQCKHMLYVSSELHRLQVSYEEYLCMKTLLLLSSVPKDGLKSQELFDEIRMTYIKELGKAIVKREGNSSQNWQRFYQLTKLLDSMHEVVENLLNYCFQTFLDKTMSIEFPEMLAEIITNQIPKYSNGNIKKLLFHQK
How it was run: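 GR-bla HeLa cells (beta-lactamase reporter under glucocorticoid response element) were plated 4 h at 37 C/5% CO2, given compounds in DMSO, and incubated 18 h at 37 C. LiveBLAzer B/G FRET substrate was added for 2 h at room temperature, then fluorescence intensity read.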

[9] = target: Glucocorticoid receptor (Homo sapiens) (UniProt P04150); experiment: qHTS assay to identify small molecule antagonists of the glucocorticoid receptor (GR) signaling pathway (AID 720692; active means well fitted inhibition curve with a large enough effect in the signal ratio in the repeat runs, not every such curve was filed as active; the % refers to the signal ratio)
How it was run: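 GR-bla HeLa cells (beta-lactamase reporter under glucocorticoid response element) were pre-plated 4 h at 37 C, treated with compounds plus 5 nM dexamethasone (final) for 18 h, then read by LiveBLAzer B/G FRET fluorescence after 2 h.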

[10] = qHTS assay to identify small molecule antagonists of the glucocorticoid receptor (GR) signaling pathway - cell viability counter screen (AID 720693); further: nearly all actives have a fitted effect of over 55% in size
[11] = qHTS assay for identifying genotoxic compounds that show differential cytotoxicity against isogenic chicken DT40 cell lines with known DNA damage response pathways - wild type cell line (AID 743012); further: nearly all actives have a fitted effect of over 60% in size
How it was run: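 Parental DNA repair-proficient DT40 cells, 300 per well, were pre-incubated ~0.5 h at 37 C/5% CO2, pin-dosed with compounds in DMSO, then incubated 40 h. Viability was read as CellTiter-Glo luminescence after 30 min at room temperature.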

[12] = qHTS assay for identifying genotoxic compounds that show differential cytotoxicity against isogenic chicken DT40 cell lines with known DNA damage response pathways - Rev3 mutant cell line (AID 743014); further: nearly all actives have a fitted effect of over 55% in size
[13] = qHTS assay for identifying genotoxic compounds that show differential cytotoxicity against isogenic chicken DT40 cell lines with known DNA damage response pathways - Rad54/Ku70 mutant cell line (AID 743015); further: nearly all actives have a fitted effect of over 60% in size
[14] = qHTS assay to identify small molecule antagonists of the androgen receptor (AR) signaling pathway - cell viability counter screen (AID 743033; further: nearly all actives have a fitted effect of over 45% in size)
[15] = qHTS assay to identify small molecule antagonists of the androgen receptor (AR) signaling pathway using the MDA cell line - cell viability counter screen (AID 743041; further: nearly all actives have a fitted effect of over 45% in size)
How it was run: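 Cells were plated at 3,000 per well and left 5 h. Compounds in DMSO were then pinned in, followed by R1881. After 16 h at 37C, CellTiter-Fluor fluorescence gave viability.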

[16] = qHTS assay to test for compound auto fluorescence at 460 nm (blue) in HepG2 cells (AID 720687)
How it was run: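 Blue-channel autofluorescence (Ex/Em 405/460 nm, triamterene-equivalent) was measured after 1 hr compound exposure at 37 C, 5% CO2. Cells were HepG2, plated overnight at 37 C in MEM plus 10% FBS.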

[17] = target: Androgen receptor (Homo sapiens) (UniProt P10275); experiment: qHTS assay to identify small molecule antagonists of the androgen receptor (AR) signaling pathway (AID 743035; active means well fitted inhibition curve with a large enough effect in the signal ratio in the repeat runs, not every such curve was filed as active; the % refers to the signal ratio)
Sequence of Androgen receptor (Homo sapiens) (P10275 whole entry, looked up): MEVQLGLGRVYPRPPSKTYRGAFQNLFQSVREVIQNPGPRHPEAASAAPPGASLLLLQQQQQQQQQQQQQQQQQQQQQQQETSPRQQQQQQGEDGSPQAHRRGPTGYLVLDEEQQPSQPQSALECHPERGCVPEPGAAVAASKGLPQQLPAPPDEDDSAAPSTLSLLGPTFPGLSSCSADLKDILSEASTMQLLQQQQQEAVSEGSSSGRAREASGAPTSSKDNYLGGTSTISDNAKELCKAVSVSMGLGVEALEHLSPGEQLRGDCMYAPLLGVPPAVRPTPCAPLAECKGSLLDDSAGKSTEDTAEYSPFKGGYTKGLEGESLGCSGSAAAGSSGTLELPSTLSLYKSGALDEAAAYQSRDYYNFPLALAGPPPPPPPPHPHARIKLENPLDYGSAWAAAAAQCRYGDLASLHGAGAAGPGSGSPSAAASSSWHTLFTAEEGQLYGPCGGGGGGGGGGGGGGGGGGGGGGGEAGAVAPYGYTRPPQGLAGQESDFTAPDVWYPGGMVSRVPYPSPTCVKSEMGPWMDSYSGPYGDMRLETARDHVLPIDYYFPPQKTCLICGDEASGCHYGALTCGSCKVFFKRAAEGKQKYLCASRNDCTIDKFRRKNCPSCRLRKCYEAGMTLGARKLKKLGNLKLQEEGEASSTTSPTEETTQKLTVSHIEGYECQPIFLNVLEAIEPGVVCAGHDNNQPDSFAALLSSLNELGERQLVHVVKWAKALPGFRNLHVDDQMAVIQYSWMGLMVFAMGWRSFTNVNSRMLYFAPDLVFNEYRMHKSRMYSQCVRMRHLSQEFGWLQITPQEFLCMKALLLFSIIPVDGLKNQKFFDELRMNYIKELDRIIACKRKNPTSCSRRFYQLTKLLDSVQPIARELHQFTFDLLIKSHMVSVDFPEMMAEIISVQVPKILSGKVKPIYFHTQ
How it was run: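 HEK293 cells stably carrying a UAS-driven beta-lactamase reporter (AR-UAS-bla GripTite) were plated for 4 h at 37C, then given compound and the agonist R1881 and incubated 16 h. Reporter activity was read by LiveBLAzer B/G FRET fluorescence after 2 h at room temperature.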

[18] = target: Androgen receptor (Homo sapiens) (UniProt P10275); experiment: qHTS assay to identify small molecule agonists of the androgen receptor (AR) signaling pathway using the MDA cell line (AID 743040; further: nearly all actives have a fitted effect of over 20% in size)
How it was run: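 Cells plated, 5 h at 37C/0% CO2; compound or DMSO pinned; 16 h at 37C; ONE-Glo added; luminescence measured after 30 min at room temperature. Reporter line: MDA-kb2 with MMTV-luciferase responsive to AR and GR.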

[19] = target: Androgen receptor (Homo sapiens) (UniProt P10275); experiment: qHTS assay to identify small molecule antagonists of the androgen receptor (AR) signaling pathway using the MDA cell line (AID 743042; further: nearly all actives have a fitted effect of over 55% in size)
How it was run: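 Antagonist mode: compounds plus R1881 agonist added to MDA-kb2 AR-luc cells, incubated 16 h at 37C. Luciferase reporter luminescence quantified, with multiplexed CellTiter-Fluor readout for cell viability.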

[20] = target: Androgen receptor (Homo sapiens) (UniProt P10275); experiment: qHTS assay to identify small molecule agonists of the androgen receptor (AR) signaling pathway (AID 743036; active means well fitted activation curve with a large enough effect in the signal ratio in the repeat runs, with a control signal flat, not every such curve was filed as active; the % refers to the signal ratio)
How it was run: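 Activation was read as beta-lactamase FRET signal from LiveBLAzer B/G substrate, added for 2 h at room temperature. Before that, GeneBLAzer AR-UAS-bla GripTite (HEK293) cells had 16 h compound exposure at 37C.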
On the % scale 0 is the no-effect control and ±100 the full control effect.

CN(C)CC/C=C1/c2ccccc2COc2ccc(CC(=O)O)cc21
inactive: outcome [1] | outcome [2] | outcome [3] | outcome [4] | outcome [5] | outcome [6] | outcome [7] | Potency [8] | outcome [9] | outcome [10] | Potency [11] | Potency [12] | Potency [13] | outcome [14] | Potency [15]

CC1(C)CC(OC(=O)CCCCCCCCC(=O)OC2CC(C)(C)NC(C)(C)C2)CC(C)(C)N1
inactive: fluorescence, % of fluorescein [1] -0.0999% [at 18.6 µM] | fluorescence, % of fluorescent control [2] -0.182% [at 18.6 µM] | activity change [3] -0.0076% [at 18.6 µM] | fluorescence, % of fluorescent control [4] 0.038% [at 18.6 µM] | fluorescence, % of Rose Bengal [5] 0.143% [at 18.6 µM] | fluorescence, % of fluorescent control [6] -0.0702% [at 18.6 µM] | fluorescence, % of fluorescent control [16] -0.0104% [at 18.6 µM] | Potency [8] | outcome [9] | outcome [10] | Potency [11] | Potency [12] | Potency [13] | outcome [14] | Potency [15]

O=C(O)CNC(=O)CNC(=O)CNC(=O)CSC(=O)c1ccccc1
inactive: outcome [1] | outcome [2] | outcome [3] | outcome [4] | outcome [5] | outcome [6] | outcome [16] | Potency [8] | outcome [9] | outcome [10] | Potency [12] | Potency [13] | outcome [14] | Potency [15]

NCCOCCN
inactive: outcome [1] | outcome [2] | outcome [3] | outcome [4] | outcome [5] | outcome [6] | outcome [16] | outcome [10] | Potency [11] | Potency [13] | outcome [14] | Potency [15]

CCCCCCCCCCCCCCC(=O)NC(CO)CCCCCCCCCCCCCC (stereo unspecified)
inactive: outcome [1] | outcome [2] | outcome [4] | outcome [5] | outcome [6] | outcome [7] | outcome [16] | Potency [8] | outcome [9] | outcome [10] | Potency [11] | Potency [12] | Potency [13] | outcome [14] | Potency [15]

CC(=O)OC1CCCCC1C(C)(C)C (stereo unspecified)
inactive: outcome [1] | outcome [2] | outcome [3] | outcome [4] | outcome [5] | outcome [6] | outcome [16] | Potency [8] | outcome [10] | Potency [12] | Potency [13] | outcome [14] | outcome [17] | Potency [18] | Potency [15] | outcome [19]

C=CCCCCCCCCC(=O)OCCCC
inactive: outcome [1] | outcome [2] | outcome [3] | outcome [4] | outcome [5] | outcome [6] | outcome [10] | Potency [11] | Potency [13] | outcome [14] | Potency [15]

COC(=O)c1cc(Cl)cc(Cl)c1
inactive: outcome [1] | outcome [2] | outcome [4] | outcome [5] | outcome [6] | outcome [7] | outcome [16] | Potency [8] | outcome [9] | outcome [10] | Potency [11] | Potency [12] | Potency [13] | outcome [14] | outcome [17] | Potency [18] | Potency [15] | outcome [19]

O=C1CCCCO1
inactive: outcome [1] | outcome [2] | outcome [3] | outcome [4] | outcome [5] | outcome [6] | outcome [16] | Potency [8] | outcome [9] | outcome [10] | Potency [11] | Potency [12] | Potency [13] | outcome [14] | Potency [15]

CC1CC(=O)CC(C)(C)C1 (stereo unspecified)
inactive: outcome [1] | outcome [2] | outcome [3] | outcome [4] | outcome [5] | outcome [6] | outcome [16] | Potency [8] | outcome [9] | Potency [11] | Potency [12] | Potency [13] | outcome [14] | Potency [15]

CCCCOCCOC(=O)COc1ccc(Cl)cc1Cl
inactive: outcome [1] | outcome [2] | outcome [3] | outcome [4] | outcome [5] | outcome [6] | outcome [16] | Potency [8] | outcome [9] | outcome [10] | Potency [11] | Potency [12] | Potency [13] | outcome [14] | Potency [15]

COC(=O)CCCCC(=O)O
inactive: outcome [1] | outcome [2] | outcome [3] | outcome [4] | outcome [5] | outcome [6] | outcome [16] | Potency [8] | outcome [9] | outcome [10] | Potency [12] | outcome [14] | Potency [15]

CCCCOC(=O)C(C)O (stereo unspecified)
inactive: outcome [1] | outcome [2] | outcome [3] | outcome [4] | outcome [5] | outcome [6] | Potency [8] | outcome [9] | outcome [10] | Potency [11] | Potency [12] | Potency [13] | outcome [14] | Potency [15]

O=C1c2ccccc2C(=O)c2cc(Cl)ccc21
inactive: fluorescence, % of fluorescein [1] 0.0004% [at 3.72 µM] | fluorescence, % of fluorescent control [2] -0.0102% [at 3.72 µM] | activity change [3] -0.0107% [at 3.72 µM] | fluorescence, % of fluorescent control [4] -0.094% [at 3.72 µM] | fluorescence, % of Rose Bengal [5] -0.0228% [at 3.72 µM] | fluorescence, % of fluorescent control [6] -0.0625% [at 3.72 µM] | fluorescence, % of fluorescent control [16] -0.0186% [at 3.72 µM] | activation [8] -4.3% [at 6.9 µM] | activity change, negative = inhibition [9] -15.1% [at 7.04 µM] | viability change, negative = cytotoxic [10] -1.8% [at 7.04 µM] | activity change, negative = cytotoxicity [11] 8.37% [at 8.52 µM] | activity change, negative = cytotoxicity [13] 2.51% [at 8.55 µM] | activity change, negative = cytotoxicity [14] 5.05% [at 7.04 µM] | viability change, negative = cytotoxic [15] -1.61% [at 8.47 µM]

O=[N+]([O-])c1c(Cl)cc(Cl)cc1Cl
inactive: outcome [1] | outcome [2] | outcome [3] | outcome [4] | outcome [5] | outcome [6] | outcome [16] | Potency [8] | outcome [9] | outcome [10] | Potency [11] | Potency [12] | Potency [13] | outcome [14] | Potency [15]

COC(=O)c1cccc(Cl)c1
inactive: outcome [1] | outcome [2] | outcome [3] | outcome [4] | outcome [5] | outcome [6] | outcome [16] | outcome [10] | Potency [11] | Potency [12] | Potency [13] | outcome [14] | Potency [15]

CCC(C)OC(C)CC (stereo unspecified)
inactive: outcome [1] | outcome [2] | outcome [3] | outcome [4] | outcome [5] | outcome [6] | outcome [16] | Potency [8] | outcome [9] | outcome [10] | Potency [11] | Potency [12] | Potency [13] | outcome [14] | outcome [17] | outcome [20] | Potency [18] | Potency [15] | outcome [19]

Cc1c(NC(=O)c2cccnc2)c(=O)n(-c2ccccc2)n1C
inactive: fluorescence, % of fluorescein [1] -0.0295% [at 18.6 µM] | fluorescence, % of fluorescent control [2] -0.0145% [at 18.6 µM] | activity change [3] 0.0113% [at 18.6 µM] | fluorescence, % of fluorescent control [4] -0.0161% [at 18.6 µM] | fluorescence, % of Rose Bengal [5] 0.102% [at 18.6 µM] | fluorescence, % of fluorescent control [6] -0.005% [at 18.6 µM] | fluorescence, % of fluorescent control [16] 0.0214% [at 18.6 µM] | Potency [8] | outcome [9] | outcome [10] | Potency [11] | Potency [13] | Potency [15]

CCOCCOCC
inactive: outcome [1] | outcome [2] | outcome [3] | outcome [4] | outcome [5] | outcome [6] | outcome [16] | Potency [8] | outcome [9] | outcome [10] | Potency [11] | Potency [12] | Potency [13] | outcome [14] | Potency [15]
